Screens as filed in PubChem.
ssDAF-12 act = S. stercoralis DAF-12 activation, primary screen; HEK293 ssDAF-12/GRIP1 lit1-tk-luc reporter, luminescence; % of 3 µM dafachronic acid response; activation, % at 6.8 µM; 370,000 compounds, 1% hits;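 active means activation above the mean over all tested compounds plus 3 SD, cut at about 0.9% in these data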;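 further: 0% = DMSO-only wells and 100% = 3 µM delta7-dafachronic acid wells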
hcDAF12 agonist = activators of H. contortus DAF-12 nuclear receptor; activation, % at 6.8 µM; HEK293 hcDAF-12 lit1-tk-luc reporter, luminescence; 0% DMSO, 100% Δ7-dafachronic acid; 370,000 compounds, 1.4% hits;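 active means activation above the mean of all tested compounds plus 3 SD, cut at about 5.5% in these data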;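 further: 100% = response to 3 µM Δ7-dafachronic acid high control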
DAX1 inh-1 = inhibits human nuclear receptor DAX1 | inhibition, % at 6.75 µM | 340,000 compounds, 0.99% hits | AID 504766 | HEK293 Gal4-DAX1 luciferase reporter, luminescence | P51843;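 active means inhibition above the mean over all tested compounds plus 3 SD, cut at about 4.2% in these data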;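 further: 0% = DAX1-transfected cells with DMSO and 100% = empty-vector control cells with DMSO; inhibition shows as a rise in luminescence from relieved DAX1 repression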
Target sequence (P51843 207-470 limits assumed): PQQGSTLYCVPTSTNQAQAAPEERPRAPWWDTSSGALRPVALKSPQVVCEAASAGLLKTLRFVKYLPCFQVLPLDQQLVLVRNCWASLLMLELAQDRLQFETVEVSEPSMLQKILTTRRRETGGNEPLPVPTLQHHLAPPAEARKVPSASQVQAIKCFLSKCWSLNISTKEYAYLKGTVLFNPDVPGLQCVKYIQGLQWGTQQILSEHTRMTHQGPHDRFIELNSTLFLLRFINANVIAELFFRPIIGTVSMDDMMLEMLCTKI
DAX1 inh-2 = inhibitors of DAX1 repression of SF-1 activated StAR promoter; 370,000 compounds, 1.1% hits; AID 652010; inhibition, % at 6.8 µM; HEK293T StAR-luciferase reporter, SF-1/DAX-1 repression relief;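 active means inhibition above the mean over all tested compounds plus 3 SD, cut at about 3.6% in these data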;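 further: 0% = DAX-1 cells with DMSO and 100% = cells lacking DAX-1 with DMSO; higher inhibition means more luminescence from relief of DAX-1 repression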
hgDAF12 agonist = hgDAF-12 agonism, primary luciferase screen; HEK293 GAL4-hgDAF12 UAS-luciferase reporter, agonist luminescence; normalized to butyrate control; activation, % at 6.8 µM; 370,000 compounds, 1.8% hits; AID 687014;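 active means activation above a cutoff set at the mean of all screened compounds plus 3 SD, cut at about 10% in these data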;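 further: 0% = DMSO wells and 100% = sodium butyrate wells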
LXR ag = LXR-beta agonism as hcDAF-12 counter-screen | activation, % at 6.8 µM | 3,400 tested, under 10 active | HEK293 Gal4-LXR tk-luc reporter, luminescence, 24 h; normalized: DMSO 0%, positive control 100% | shares compounds with hcDAF12 agonist;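 active means mean percent activation of the reporter above a cutoff set as the average over tested compounds plus their standard deviation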
hcDAF12 conf = confirmation of H. contortus DAF-12 agonists; shares compounds with hcDAF12 agonist; 3,400 compounds, 61% hits; HEK293 hcDAF-12 lit1-tk-luc reporter, luminescence; % of Δ7-dafachronic acid response; activation, % at 6.8 µM;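 active means mean activation across triplicate tests above the threshold derived from the earlier primary screen, cut at about 5.5% in these data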;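 further: 0% = DMSO only wells and 100% = 3 µM Δ7-dafachronic acid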
Numbers without * were called inactive; / = not tested or not shown. In the library only some 4.1% were active in any assay of this set; here they are far more common.

SMILES	ssDAF-12 act	hcDAF12 agonist	DAX1 inh-1	DAX1 inh-2	hgDAF12 agonist	LXR ag	hcDAF12 conf
Cc1ccc(C2/C(=C(\O)c3c(C)nc4c(C)cccn34)C(=O)C(=O)N2CCN(C)C)o1 (centres undefined)	0.1	0.7	2.1	0.1	1.0	/	/
O=C(OC12CCCN(C1)/C(=C/c1ccc(Cl)cc1)C2)c1cccc(F)c1 (centres undefined)	-0.9	-1.5	/	-0.8	3.6	/	/
S=c1[nH]nc(-c2cc(-c3ccccc3)n[nH]2)n1N=Cc1cccc(OCc2ccccc2)c1	-1.3	-0.9	/	0.5	-0.7	/	/
COc1ccc2[nH]cc(C(=O)CNc3nc(C)cs3)c2c1	0.4	7.3*	-0.4	2.1	8.3	0.4	7.6*
O=C(Nc1ccc2c(c1)OCCO2)C(=O)c1c[nH]c2ccccc12	0.8	5.1	-3.0	2.1	9.6	/	/
N#C/C(=N\Nc1cccc(F)c1)C(=O)C1CC1	-1.5	1.8	4.1	-0.3	5.3	/	/
O=C(Nc1nnc(-c2ccccc2F)s1)C1CCCO1 (centres undefined)	-0.5	3.6	-0.3	2.7	6.3	/	/
C=CCN1[C@H](CC(C)C)COc2cc(N3CCSCC3)ccc2S1(=O)=O	-1.5	0.9	/	-0.7	-0.7	/	/
Cc1cc(C)n2ncc(C(=O)Nc3ccc4c(c3)CCC4)c2n1	0.6	6.8*	/	/	6.5	0.1	6.2*
O=C(Nc1cccc(NC(=O)c2ncn[nH]2)c1)c1cccc(Cl)c1	-1.9	-1.0	0.7	-1.1	-2.1	/	/
Cc1cc(Br)cn2c(Cc3ccsc3)c(-c3ccccc3)nc12	-0.4	-0.4	/	0.7	1.1	/	/
O=C(O)c1cccnc1C(=O)N1CCc2c([nH]c3ccccc23)C1C(F)(F)F (centres undefined)	-1.2	-0.4	/	-0.2	-0.1	/	/
O=C(CCCCCn1c(=S)[nH]c2cc3c(cc2c1=O)OCO3)N1CCN(c2ccccc2)CC1	-1.2	6.8*	0.4	-0.7	2.4	-0.4	-1.2
COc1ccc(CCNC(=O)CCNC(=O)c2ccco2)cc1	-0.6	6.8*	0.4	0.4	2.0	-0.4	0.1
COC(=O)c1sc(-c2ccc(C(C)(C)C)cc2)cc1NC(=O)c1ccccc1C(=O)O	1.5*	6.8*	3.2	2.4	12.1*	-0.1	-0.3
CC1CCN(C(=O)CSc2nnc(-c3ccccc3F)o2)CC1	-1.2	-0.5	1.4	0.0	0.3	/	/
CCCCCc1ccc(-c2ccc(/C=C/C(=O)O)cc2)nc1	-1.9	-2.6	-2.0	0.9	-7.2	/	/
c1ccc(OCc2nnc(SCc3nc4ccccc4[nH]3)n2-c2ccccc2)cc1	-1.7	-0.6	/	-0.8	-0.6	/	/
COc1ccc(Nc2cccc3ccccc23)cc1	1.3*	6.9*	0.4	0.6	4.6	0.5	6.5*
O=C(CN1CCN(CC(=O)Nc2ccc(F)cc2)CC1)NCC1(N2CCOCC2)CCCCC1	-0.6	0.5	-0.9	-1.3	3.4	/	/
Cc1cnc(C(=O)OCC(=O)Nc2cc(Cl)ccc2C#N)cn1	0.4	6.6*	0.9	-1.3	3.4	-0.2	4.2
CCOC(=O)C1=C(C)NC2=C(C(=O)CCC2)C1c1coc2ccccc2c1=O (centres undefined)	-0.8	6.8*	0.2	-0.1	4.8	-0.2	4.5
Cc1ccc(C(=O)NC(=S)Nc2c(C)ccc3nsnc23)cc1	1.6*	7.6*	-0.4	-0.1	-0.5	-0.3	3.4
Cc1ccc(S(=O)(=O)N2CN(CC3CCCO3)c3nc4ccccc4nc32)c(C)c1 (centres undefined)	-0.6	8.1*	0.2	0.6	3.3	-0.4	0.1
C=Cc1ccc(C(=O)N(Cc2ccc(F)cc2)C(C(=O)N(C)C2CCCC2)c2ccc(OC)c(OC)c2)cc1 (centres undefined)	-1.7	-2.3	/	-1.1	-2.3	/	/
